PubChem BioAssay (NCI)
The panel holds about 79,000 compounds, 15% with a hit somewhere; the sample as a whole holds those more often. Active and inactive are the calls of the source. No stated cut-off is given here; in the data, active means growth inhibition above about 70%; inactive means the rest.

Experiments:
[1] = NCI Yeast Anticancer Drug Screen. Data for the rad52 strain (AID 147);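 further: 0% = growth of vehicle-treated control cultures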; settings: S. cerevisiae rad52 mutant growth inhibition, active compounds read high
How it was run: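 Vehicle-treated cultures served as the reference for growth inhibition of compound-exposed yeast bearing a DNA repair mutation.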

[2] = NCI Yeast Anticancer Drug Screen. Data for the wt1 strain (AID 149);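 further: 0% = growth of vehicle-treated wt1 cultures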; settings: S. cerevisiae wt1 strain (SPY 50644) growth inhibition, active compounds read high
How it was run: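 Yeast wt1 strain exposed to compounds; growth inhibition measured relative to vehicle-treated controls.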

[3] = NCI Yeast Anticancer Drug Screen. Data for the rad50EPP+ strain (AID 151);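 further: 0% = growth of vehicle-treated control cultures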; settings: S. cerevisiae rad50 mutant strain, active compounds read high
How it was run: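 In this screen, rad50EPP+ yeast were exposed to compounds. Growth inhibition was scored against vehicle-treated controls.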

[4] = NCI Yeast Anticancer Drug Screen. Data for the mgt1 strain (AID 153); settings: S. cerevisiae mgt1 mutant growth inhibition, active compounds read high
How it was run: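 mgt1 strain exposed; growth vs vehicle control recorded as inhibition.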

[5] = NCI Yeast Anticancer Drug Screen. Data for the rad50 strain (AID 155);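 further: 0% = growth of vehicle-only cultures of the same strain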; settings: S. cerevisiae rad50 strain growth inhibition, active compounds read high
How it was run: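 Yeast carrying a defined DNA repair defect were exposed to test compounds, and growth was compared with vehicle-treated controls to give percent inhibition.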

[6] = NCI Yeast Anticancer Drug Screen. Data for the mec2-1 strain (AID 157); settings: S. cerevisiae mec2-1 strain, active compounds read high
How it was run: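 Vehicle-treated cultures served as reference for growth inhibition of compound-exposed mec2-1 yeast.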

[7] = NCI Yeast Anticancer Drug Screen. Data for the rad14 strain (AID 159);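 further: 0% = growth of vehicle-treated control cultures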; settings: S. cerevisiae rad14 strain growth inhibition, active compounds read high
How it was run: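 Yeast cells carrying a defined DNA-repair defect were exposed to compounds, and growth inhibition was calculated relative to vehicle-treated control cultures.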

[8] = NCI Yeast Anticancer Drug Screen. Data for the sgs1 mgt1 strain (AID 161);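 further: 0% = growth of cultures given vehicle only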; settings: S. cerevisiae sgs1 mgt1 strain, active compounds read high
How it was run: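 Test agents were incubated with a DNA-repair-mutant yeast strain. Growth was then read and compared against vehicle-treated controls.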

[9] = NCI Yeast Anticancer Drug Screen. Data for the CLN2oe strain (AID 163);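 further: 0% = growth of vehicle-only control cultures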; settings: S. cerevisiae CLN2oe strain, active compounds read high
How it was run: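 Inhibition relative to vehicle-treated yeast is reported. Cells: strain with genetic alteration in cell-cycle control, grown with compound.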

[10] = NCI Yeast Anticancer Drug Screen. Data for the cln2 rad14 strain (AID 165);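 further: 0% = growth equal to vehicle treated cultures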; settings: S. cerevisiae cln2 rad14 strain, active compounds read high
How it was run: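 Each compound was tested on cln2 rad14 yeast. Inhibition of growth was calculated against vehicle-exposed controls.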

[11] = NCI Yeast Anticancer Drug Screen. Data for the bub3 strain (AID 167); settings: S. cerevisiae bub3 mutant strain, active compounds read high
How it was run: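 Compounds were applied to a genetically altered yeast strain carrying a cell-cycle control defect. Growth inhibition was scored against vehicle-treated controls.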

[12] = NCI Yeast Anticancer Drug Screen. Data for the wt2 strain (AID 169);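 further: 0% = growth of vehicle-treated yeast cultures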; settings: S. cerevisiae wt2 strain growth inhibition, active compounds read high
How it was run: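 Inhibition of yeast growth was determined after compound treatment, normalised to controls receiving only vehicle.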

[13] = NCI Yeast Anticancer Drug Screen. Data for the mlh1 strain (AID 171);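 further: 0% = growth of vehicle-treated control cultures of the same strain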; settings: S. cerevisiae mlh1 strain growth inhibition, active compounds read high
How it was run: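 Vehicle-normalised growth inhibition of a repair- or checkpoint-altered yeast strain following compound treatment.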

[14] = NCI Yeast Anticancer Drug Screen. Data for the sgs1 strain (AID 173);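 further: 0% = growth of vehicle-only control cultures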; settings: S. cerevisiae sgs1 mutant, active compounds read high
How it was run: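 Screen format: yeast with repair or checkpoint alterations, compound exposure, growth read relative to vehicle.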

[15] = NCI Yeast Anticancer Drug Screen. Data for the mlh1 rad18 strain (AID 175); settings: S. cerevisiae mlh1 rad18 strain growth inhibition, active compounds read high
How it was run: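 Vehicle-treated cultures served as the reference for growth inhibition in a yeast strain carrying DNA damage repair alterations exposed to each compound.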

[16] = NCI Yeast Anticancer Drug Screen. Data for the rad18 strain (AID 177); settings: S. cerevisiae rad18 mutant growth inhibition, active compounds read high
How it was run: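 Test articles were incubated with altered yeast defective in DNA damage repair. Results are given as inhibition of growth versus vehicle.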

[17] = at 5.0 µM (retest, dose inferred, filed as 0.5)
[18] = at 50.0 µM (retest, dose inferred, filed as 5.0)

Measured: growth inhibition

CCOC(=O)c1ccc(NC(=O)O/N=C(/Cl)C(C)C)cc1
active: [1]; at 100.0 µM 98% | [2]; at 100.0 µM 97% | [3]; at 100.0 µM 87% | [4]; at 33.0 µM 73% | [4]; at 100.0 µM 99% | [5]; [18] 92% | [5]; at 100.0 µM 98% | [6]; [18] 95% | [6]; at 50.0 µM 85.5% | [6]; at 100.0 µM 99% | [7]; at 100.0 µM 99% | [8]; [18] 98% | [8]; at 50.0 µM 81.8% | [9]; at 100.0 µM 97% | [10]; [18] 87% | [11]; [18] 97% | [11]; at 50.0 µM 76.6% | [11]; at 100.0 µM 98% | [12]; at 33.0 µM 91% | [12]; at 100.0 µM 99% | [13]; at 33.0 µM 84% | [13]; at 100.0 µM 99% | [14]; at 33.0 µM 93% | [14]; at 100.0 µM 99% | [15]; [18] 95% | [16]; at 100.0 µM 98%
inactive: [1]; at 1.2 µM -2% | [1]; at 3.7 µM 3% | [1]; at 11.0 µM 14% | [1]; at 33.0 µM 58% | [2]; at 1.2 µM -1% | [2]; at 3.7 µM -6% | [2]; at 11.0 µM -11% | [2]; at 33.0 µM -14% | [3]; at 1.2 µM 1% | [3]; at 3.7 µM 8% | [3]; at 11.0 µM 22% | [3]; at 33.0 µM 44% | [4]; at 1.2 µM -3% | [4]; at 3.7 µM -7% | [4]; at 11.0 µM -5% | [5]; at 1.2 µM -1% | [5]; at 3.7 µM 4% | [5]; [17] 5% | [5]; at 11.0 µM 7% | [5]; at 33.0 µM 48% | [5]; at 50.0 µM 55.4% | [6]; at 1.2 µM 1% | [6]; at 3.7 µM 1% | [6]; [17] -19% | [6]; at 11.0 µM 3% | [6]; at 33.0 µM 45% | [7]; at 1.2 µM -4% | [7]; at 3.7 µM -5% | [7]; at 11.0 µM -2% | [7]; at 33.0 µM 2% | [8]; [17] -12% | [9]; at 1.2 µM -2% | [9]; at 3.7 µM 2% | [9]; at 11.0 µM -5% | [9]; at 33.0 µM -22% | [10]; [17] 17% | [10]; at 50.0 µM 63.4% | [11]; at 1.2 µM 9% | [11]; at 3.7 µM 18% | [11]; [17] -7% | [11]; at 11.0 µM 28% | [11]; at 33.0 µM 55% | [12]; at 1.2 µM -4% | [12]; at 3.7 µM -8% | [12]; at 11.0 µM 10% | [13]; at 1.2 µM -6% | [13]; at 3.7 µM -4% | [13]; at 11.0 µM -4% | [14]; at 1.2 µM -3% | [14]; at 3.7 µM -4% | [14]; at 11.0 µM 28% | [15]; [17] -7% | [15]; at 50.0 µM 69.1% | [16]; at 1.2 µM -5% | [16]; at 3.7 µM -5% | [16]; at 11.0 µM -1% | [16]; at 33.0 µM 12%

CC1OC(O[C@H]2/C=C/C=C/C=C/C=C/C=C/C=C/C=C/[C@H](C)[C@@H](O)[C@@H](C)[C@H](C)OC(=O)C[C@H](O)C[C@H](O)CC[C@@H](O)[C@H](O)C[C@H](O)C[C@]3(O)C[C@H](O)[C@@H](C(=O)O)[C@H](C2)O3)C(O)C(N)C1O (stereo partly specified)
inactive: [1]; at 1.2 µM 2% | [1]; at 3.7 µM 45% | [2]; at 1.2 µM 2% | [2]; at 3.7 µM 13% | [3]; at 1.2 µM 25% | [4]; at 1.2 µM 17% | [4]; at 3.7 µM 57% | [5]; at 1.2 µM 19% | [5]; at 3.7 µM 61% | [5]; [17] 18% | [6]; at 1.2 µM -2% | [6]; at 3.7 µM 28% | [6]; [17] 32% | [7]; at 1.2 µM 2% | [7]; at 3.7 µM 23% | [8]; [17] 25% | [9]; at 1.2 µM 2% | [9]; at 3.7 µM 23% | [10]; [17] 50% | [11]; at 1.2 µM -19% | [11]; at 3.7 µM 19% | [11]; [17] 14% | [12]; at 1.2 µM -65% | [12]; at 3.7 µM -3% | [13]; at 1.2 µM 7% | [14]; at 1.2 µM 10% | [14]; at 3.7 µM 50% | [15]; [17] 47% | [16]; at 1.2 µM -20% | [16]; at 3.7 µM 35%
active: [1]; at 11.0 µM 98% | [1]; at 33.0 µM 98% | [1]; at 100.0 µM 98% | [2]; at 11.0 µM 98% | [2]; at 33.0 µM 98% | [2]; at 100.0 µM 98% | [3]; at 3.7 µM 97% | [3]; at 11.0 µM 99% | [3]; at 33.0 µM 99% | [3]; at 100.0 µM 98% | [4]; at 11.0 µM 98% | [4]; at 33.0 µM 99% | [4]; at 100.0 µM 98% | [5]; at 11.0 µM 98% | [5]; at 33.0 µM 98% | [5]; [18] 99% | [5]; at 50.0 µM 99.1% | [5]; at 100.0 µM 97% | [6]; at 11.0 µM 98% | [6]; at 33.0 µM 98% | [6]; [18] 99% | [6]; at 50.0 µM 99.4% | [6]; at 100.0 µM 98% | [7]; at 11.0 µM 95% | [7]; at 33.0 µM 97% | [7]; at 100.0 µM 98% | [8]; [18] 99% | [8]; at 50.0 µM 99.2% | [9]; at 11.0 µM 98% | [9]; at 33.0 µM 98% | [9]; at 100.0 µM 98% | [10]; [18] 99% | [10]; at 50.0 µM 99.1% | [11]; at 11.0 µM 98% | [11]; at 33.0 µM 98% | [11]; [18] 99% | [11]; at 50.0 µM 98.8% | [11]; at 100.0 µM 98% | [12]; at 11.0 µM 96% | [12]; at 33.0 µM 98% | [12]; at 100.0 µM 98% | [13]; at 3.7 µM 78% | [13]; at 11.0 µM 98% | [13]; at 33.0 µM 98% | [13]; at 100.0 µM 98% | [14]; at 11.0 µM 99% | [14]; at 33.0 µM 99% | [14]; at 100.0 µM 99% | [15]; [18] 99% | [15]; at 50.0 µM 98.7% | [16]; at 11.0 µM 97% | [16]; at 33.0 µM 98% | [16]; at 100.0 µM 97%
